Screening data as filed in PubChem BioAssay.
Sampled rows, rich in hits. Any-hit rate of the full collection: about 1.1%.
HTR5A ag ctr: activates human HTR5A in OPRM1-OPRD1 agonist counter-screen. P47898. HTR5A agonist assay, luminescence, cell-based. activation, % at 9.3 µM. 0.61% of 340,000 active; in the data active = activation mostly above about 9.5%, no sharp cut-off; inactive = mostly below about 7.6%;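 also: 0% = cells with vehicle only and 100% = reference agonist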
Target sequence (P47898 whole entry, looked up): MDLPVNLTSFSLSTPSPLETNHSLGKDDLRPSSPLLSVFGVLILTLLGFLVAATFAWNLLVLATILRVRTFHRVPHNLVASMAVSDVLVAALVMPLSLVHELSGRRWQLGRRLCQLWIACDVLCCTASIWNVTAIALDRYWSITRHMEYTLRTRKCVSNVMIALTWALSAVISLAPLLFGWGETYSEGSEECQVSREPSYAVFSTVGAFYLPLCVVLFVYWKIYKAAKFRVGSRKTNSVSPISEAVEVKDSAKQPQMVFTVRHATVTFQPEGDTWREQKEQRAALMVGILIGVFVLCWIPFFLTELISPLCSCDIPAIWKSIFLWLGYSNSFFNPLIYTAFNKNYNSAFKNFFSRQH
OPRM1-OPRD1 ag: OPRM1-OPRD1 heterodimerization agonism | cells, luminescence | 0.3% of 340,000 active | P35372+P41143 | activation, % at 9.3 µM;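 also: 0% = vehicle-treated cells and 100% = reference agonist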
MOR-DOR inv ag: inverse agonists of human mu-delta opioid receptor heterodimerization; cell-based MOR-DOR heterodimer luminescence, inverse agonism; inhibition, % at 9.3 µM; 0.21% of 340,000 active; in the data active = inhibition above about 22%, passing the limit was not always enough;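 also: 0% = cells with DMSO and 100% = wells without cells with DMSO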
HTR5A inv ctr: counter-screen for OPRM1-OPRD1 inverse agonists: human HTR5A inverse agonism | P47898 | HTR5A cell line, luminescence | inhibition, % at 9.3 µM | 0.083% of 340,000 active | AID 504634; in the data active = inhibition mostly above about 23%, no sharp cut-off; inactive = mostly below about 18%;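 also: 0% = cells with DMSO and 100% = no-cell wells with DMSO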
OPRM1-D1 ag cf: OPRM1-OPRD1 heterodimer agonism, confirmation; cells, MOR-DOR heterodimerization, luminescence complementation; 45% of 830 active; shares compounds with OPRM1-OPRD1 ag; activation, % at 9.3 µM;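 also: 0% = vehicle-treated cells and 100% = reference agonist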
HTR5A ag counter: activates human HTR5A in OPRM1-OPRD1 agonist counter-screen; shares compounds with OPRM1-OPRD1 ag; HTR5A agonist counterscreen, cell luminescence; activation, % at 9.3 µM; 8% of 830 active; in the data active = activation above about 17%;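 also: 0% = vehicle-treated cells and 100% = reference agonist response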
Numbers without * were called inactive. Rule as the data show it, unless noted: active = activation above about 18%; inactive = the rest.

SMILES | HTR5A ag ctr | OPRM1-OPRD1 ag | MOR-DOR inv ag | HTR5A inv ctr | others
CCN(CC)CCCN(C(=O)c1cccs1)c1nc(-c2ccc(OC)cc2)cs1 | 3.3 | 51.3* | -266.3 | 21.2 | OPRM1-D1 ag cf=0.6;HTR5A ag counter=27.3*
Cc1ccccc1OCC(O)Cn1c(=N)n(Cc2ccccc2)c2ccccc21 (configuration not stated) | 2.0 | 31.1* | -154.7 | -5.8 | OPRM1-D1 ag cf=53.4*;HTR5A ag counter=7.8
O=C(Nc1nc(-c2ccco2)c(-c2ccco2)s1)C1CC(=O)N(c2ccc3c(c2)OCCO3)C1 (configuration not stated) | -0.5 | 1.7 | -9.8 | 4.9
CCCCOC(=O)c1nnc(-c2ccccc2)o1 | 13.3 | -4.0 | 19.9 | -34.4
Cc1cc2ncn(C(=O)N3CCCCC3)c2cc1C | 2.8 | -1.0 | 5.7 | -19.2
Nc1ccc(N(CCO)CCO)cc1 | 12.3* | 3.7 | -16.9 | -33.9
CN(C)C(CNC(=O)C1CCN(C(=O)/C=C/c2ccccc2)CC1)c1ccccc1 (configuration not stated) | -0.4 | 20.0* | -164.7 | 14.5 | OPRM1-D1 ag cf=17.7;HTR5A ag counter=1.6
CCN(CC)S(=O)(=O)c1cc(NC(=O)CN2CCN(c3ccccn3)CC2)ccc1C | 6.1 | -2.1 | 10.6 | 1.2
NC(=O)C1C2C=CC(C2)C1c1ccccc1 (configuration not stated) | 0.2 | -3.6 | 17.7 | -0.9
CC1CCN(S(=O)(=O)c2ccc3c(c2)C(=NO)c2cc(S(=O)(=O)N4CCC(C)CC4)ccc2-3)CC1 | 8.0 | 29.9* | -177.9 | -4.5 | OPRM1-D1 ag cf=-0.2;HTR5A ag counter=-2.8
COc1ccc(C2Nc3ccccc3C(=O)N2Cc2ccco2)cc1COc1ccc([N+](=O)[O-])cc1 (configuration not stated) | 0.9 | 21.9* | -109.9 | -2.2 | OPRM1-D1 ag cf=12.7;HTR5A ag counter=-0.8
O=[N+]([O-])c1ccc(SNc2ccccc2)c([N+](=O)[O-])c1 | 3.8 | 19.8* | -102.1 | -15.0 | OPRM1-D1 ag cf=12.6;HTR5A ag counter=6.0
COc1ccc(C(C(=O)NC2CCCCC2)N(C(=O)Cc2c[nH]c3ccccc23)c2ccc(NC(C)=O)cc2)cc1OC (configuration not stated) | 2.8 | 26.3* | -114.5 | -7.7 | OPRM1-D1 ag cf=83.1*;HTR5A ag counter=-1.9
CNC(=O)/C(C#N)=C/c1ccc(-c2ccc(OC)cc2[N+](=O)[O-])o1 | 0.2 | 18.6* | -116.2 | -0.5 | OPRM1-D1 ag cf=1.2;HTR5A ag counter=-6.3
Cc1cc2c(cc1C)CSC(c1c(O)ccc3ccccc13)SC2 | -4.4 | 31.0* | -161.5 | 4.7 | OPRM1-D1 ag cf=18.7*;HTR5A ag counter=1.0
O=C(CCN1C(=O)c2ccccc2C1=O)Nc1cc(F)ccc1F | 0.2 | -1.6 | 8.9 | 5.9
CCCN1CCC(=NNC(=O)c2ccc(Br)o2)CC1 | 2.9 | 0.5 | -2.7 | -7.5
CCOC(=O)N1CCN(C(=O)CCc2cc(OC)c(OC)c(OC)c2)CC1 | -0.1 | -3.8 | 20.4 | -3.6
O=C(COC(=O)CNC(=O)c1sc2ccccc2c1Cl)NC1CCS(=O)(=O)C1 (configuration not stated) | -3.1 | -1.5 | 9.5 | -0.8
COC(=O)CC1C(=O)NCCN1C(=S)Nc1cc(C)cc(C)c1 (configuration not stated) | -2.1 | -1.1 | 6.1 | 5.9
Cc1ccc(/C([O-])=C(/C(=S)Nc2ccc(SC(F)F)cc2)[n+]2ccccc2)cc1[N+](=O)[O-] | -3.4 | 23.5* | -117.8 | -18.8 | OPRM1-D1 ag cf=0.4;HTR5A ag counter=7.5
CCc1ccc(NC(=O)Nc2ccc3c(c2)N(C)C(=O)CS3)cc1 | 3.6 | 96.3* | -487.7 | -10.9 | OPRM1-D1 ag cf=55.0*;HTR5A ag counter=4.7
O=C1Nc2ccc(Br)cc2/C1=C/C(=O)c1ccccc1 | 4.4 | 18.3* | -80.1 | -17.0 | OPRM1-D1 ag cf=6.6;HTR5A ag counter=0.3
CC(C)(C)c1ccc(OCc2ccc(C(=O)N/N=C/c3ccc(O)c(O)c3)cc2)cc1 | 8.8* | 5.0 | -23.9 | -21.8
Cc1csc2nc(CCNS(=O)(=O)c3ccc4c(c3)OCCO4)cn12 | -0.8 | -0.3 | 1.9 | 15.5
SMILES | HTR5A ag ctr | OPRM1-OPRD1 ag | MOR-DOR inv ag | HTR5A inv ctr | others
COc1ccc(/C=N\NC(=O)COc2ccc(C(C)(C)C)cc2)cc1Cn1nc(C)cc1C | 4.4 | 45.1* | -189.6 | -11.0 | OPRM1-D1 ag cf=0.8;HTR5A ag counter=3.4
Cc1ccc(OCCSCc2nnc(NC(=O)Nc3cccc(Cl)c3)s2)cc1 | 4.6 | 19.3* | -100.2 | -16.7 | OPRM1-D1 ag cf=-1.7;HTR5A ag counter=0.4
Cc1cc(C)c2c(c1)CC(C)(C)CC2=O | 9.2* | -1.8 | 9.3 | -37.9
Cc1ccc2nc(SC(C(=O)Nc3ccc(F)cc3)c3ccccc3)[nH]c2c1 (configuration not stated) | 6.1 | 23.5* | -119.0 | -4.0 | OPRM1-D1 ag cf=454.0*;HTR5A ag counter=-2.3
O=c1cc(CN2CCN(S(=O)(=O)c3ccccc3)CC2)nc2ccc(Cl)cn12 | -8.3 | 0.5 | -2.1 | 20.2
O=S(=O)(NN=C1CCCCCC1)c1ccc(Cl)cc1 | 3.4 | -3.2 | 16.7 | -30.2
O=C1c2ccccc2-c2nnc(-c3ccc(O)cc3)cc21 | -2.4 | -3.9 | 18.3 | -7.0
CCOC(=O)c1c(S(=O)(=O)N2CCCC2)c(C)n(C)c1C | 10.1 | -0.7 | 3.2 | -23.5
C[C@H]1CN([C@@H](C)CO)C(=O)c2cccc(NS(=O)(=O)c3ccc(F)cc3)c2O[C@H]1CN(C)Cc1ccc(Cl)c(Cl)c1 | 0.7 | 1.2 | -7.2 | -12.8
O=C1C(Cl)=C(N2CCC(C(=O)O)CC2)C(=O)c2ccccc21 | -1.2 | 4.3 | -22.2 | 0.5
Cc1cccc(N2C(=O)c3ccccc3C2=O)n1 | 0.6 | -3.0 | 14.2 | -2.3
CC(C)C(=O)NC(C)C(c1cccs1)N1CCN(c2ccccc2)CC1 (configuration not stated) | 7.0 | 30.0* | -176.8 | -29.1 | OPRM1-D1 ag cf=28.8*;HTR5A ag counter=4.2
CC1=C(C(=O)Nc2nc3ccccc3s2)C(c2ccco2)C(C#N)=C(SCC(=O)NC2CCCCC2)N1 (configuration not stated) | 1.1 | 25.6* | -129.7 | 2.6 | OPRM1-D1 ag cf=17.8;HTR5A ag counter=1.2
COc1cc2c(cc1NC(=O)C(C)Sc1ccc(NC(C)=O)cc1)oc1ccccc12 (configuration not stated) | 2.4 | 20.0* | -113.5 | -8.2 | OPRM1-D1 ag cf=0.5;HTR5A ag counter=-1.2
O=C(CSc1ccc2nnc(-c3ccncc3)n2n1)Nc1ccc2c(c1)OCCO2 | 1.0 | -1.8 | 10.2 | -2.7
COc1ccc(C(=O)NCCNc2ccc([N+](=O)[O-])cc2)cc1OC | -0.9 | -3.7 | 19.1 | 2.6
CC1CCCC=CC2CC(OC(=O)CN(C)C)CC2C(O)C=CC(=O)O1 (configuration not stated) | 1.2 | -6.5 | 28.2 | -4.7
O=C(c1ccc(-c2cccc(C(F)(F)F)c2)o1)N1CCCC(C(F)(F)F)C1 (configuration not stated) | 11.5* | 5.9 | -32.6 | -28.7
CC(C)C(=O)NC(=O)COC(=O)/C=C/c1cccs1 | 0.2 | -0.7 | 3.7 | -0.7
Cc1nn(-c2ccccc2)c(C)c1NC(=O)COC(=O)c1ccc(S(=O)(=O)C(F)F)cc1 | -2.5 | -1.8 | 11.6 | 20.3
COc1cc(/C=C2\C(=O)N(C)C(=S)N2C)ccc1O | -2.6 | 1.8 | -11.0 | 7.0
Cn1c(SCc2ccccc2)nc(C(F)(F)F)cc1=O | 3.0 | 6.5 | -34.4 | -8.5
Cc1ccc(S(=O)(=O)Nc2ccc3nc(C)sc3c2)cc1 | -0.7 | 0.3 | -1.6 | 5.9
COc1ccc(Cl)cc1S(=O)(=O)n1ccnc1 | 9.2* | -2.6 | 12.3 | -34.1
O=C1OC(N2CCN(C(=O)c3ccco3)CC2)c2ccccc21 (configuration not stated) | 9.9* | -2.2 | 13.0 | -14.9
COc1ccc(CCNC(=O)CSc2nc3sc(C(=O)O)c(C)c3c(=O)[nH]2)cc1OC | 1.1 | -2.4 | 12.8 | -15.7
